We go through 6 compounds from PubChem BioAssay (EPA / NIEHS).

In general, AC50 refers to the concentration giving half of the maximal activity seen.

Each structure is given as a SMILES string. Results filed as inconclusive are left out. Activity calls are given as the source filed them. Rule for the calls, unless noted: active = hit-call score of the fitted dose curve at least 0.9, where 1 is the maximum; inconclusive = response in the unintended direction; inactive = score below 0.9.

In experiment [1] the target is zebrafish Thyroid Hormone Receptor alpha (TRa), thraa (gene 30670) (UniProt Q98867). Kind of experiment: ATG_zfTRa_XSP2: Attagene TRANS-FACTORIAL Multi-Species (XSP1) HepG2 Assay for zebrafish Thyroid Hormone Receptor alpha (TRa) (AID 2283832).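 Note: actives raise zebrafish TRa-Gal4 reporter transcript above DMSO baseline.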 Put shortly: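 Chimeric zebrafish TRa-Gal4 activity read in transfected human HepG2 as GAL4-UAS reporter transcripts, 24 h post-dose, via RT-PCR with labeled primer extension and capillary electrophoresis. Medium also carries 3 nM 6-alpha-fluorotestosterone and 1.5 nM norgestrel; DMSO baseline.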
zebrafish Thyroid Hormone Receptor alpha (TRa), thraa (gene 30670), sequence (Q98867 whole entry, looked up, the tested form may be a part): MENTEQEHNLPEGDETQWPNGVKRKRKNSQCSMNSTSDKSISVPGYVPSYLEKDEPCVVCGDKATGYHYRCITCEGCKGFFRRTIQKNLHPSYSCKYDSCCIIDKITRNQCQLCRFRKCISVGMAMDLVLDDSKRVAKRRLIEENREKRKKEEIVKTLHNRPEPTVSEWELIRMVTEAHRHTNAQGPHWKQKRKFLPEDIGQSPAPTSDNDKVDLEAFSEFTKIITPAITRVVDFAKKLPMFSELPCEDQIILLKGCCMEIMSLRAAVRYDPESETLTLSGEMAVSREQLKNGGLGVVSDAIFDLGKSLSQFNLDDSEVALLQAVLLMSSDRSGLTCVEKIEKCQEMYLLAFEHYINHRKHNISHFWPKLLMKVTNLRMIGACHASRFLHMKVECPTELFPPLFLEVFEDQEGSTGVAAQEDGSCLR

The test system of experiment [2] is zebrafish Peroxisome Proliferator-activated Receptor gamma (PPARg), gene 557037. Kind of experiment: ATG_zfPPARg_XSP2: Attagene TRANS-FACTORIAL Multi-Species (XSP2) HepG2 Assay for zebrafish Peroxisome Proliferator-activated Receptor gamma (PPARg) (AID 2283833).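 Note: actives increase reporter signal over DMSO so AC50 reflects activation.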 Put shortly:
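HepG2, transient MRTU transfection, 24 h compound; zfPPARg-GAL4 reporter mRNA by RT-PCR + capillary electrophoresis; gain-of-signal vs DMSO.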

Experiment [3] has as its system turtle Thyroid Hormone Receptor, alpha (TRa), gene 101949057. As to the kind of experiment: ATG_trTRa_XSP2: Attagene TRANS-FACTORIAL Multi-Species (XSP1) HepG2 Assay for turtle Thyroid Hormone Receptor, alpha (TRa) (AID 2283834).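 Note: hits raise reporter mRNA over the DMSO baseline so AC50 marks activators.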 Put shortly:
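Multiplexed TRANS reporter assay; HepG2 carrying NR-Gal4 constructs treated 24 h. mRNA of the GAL4-UAS reporter quantified via labelled RT-PCR fragments on a genetic analyzer, vs DMSO negative control.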

A short description of experiment [4]: ATG_M_61_XSP2: Attagene TRANS-FACTORIAL Multi-Species (XSP2) HepG2 Assay for M61 Transcription Factor (Internal Marker) (AID 2283835; active = hit-call score of the fitted dose curve at least 0.9, where 1 is the maximum; inactive = score below 0.9;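 note: reporter mRNA of an internal background marker read by RT-PCR and capillary electrophoresis; active means a rise in signal above the DMSO baseline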). Put shortly:
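Transient MRTU transfection of human HepG2; 24 h chemical dosing with 3 nM 6-alpha-fluorotestosterone + 1.5 nM norgestrel added for AR stimulation. RNA isolated, RT, PCR, FAM-labelled, HpaI cut, CE read. Positive direction vs DMSO.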

The target in experiment [5] is zebrafish Thyroid Hormone Receptor beta (TRb), thrb (gene 30607) (UniProt Q9PVE4). As to the kind of experiment: ATG_zfTRb_XSP2: Attagene TRANS-FACTORIAL Multi-Species (XSP1) HepG2 Assay for zebrafish Thyroid Hormone Receptor beta (TRb) (AID 2283836). The gist of the method:
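Reporter transcripts measured by RT-PCR, 6-FAM labelling, HpaI digestion and capillary electrophoresis after 24 h chemical exposure. Human HepG2 cells carry an exogenous zebrafish TRb-GAL4 chimera; medium included 3 nM 6-alpha-fluorotestosterone plus 1.5 nM norgestrel.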

The target of experiment [6] is human Thyroid hormone Receptor alpha (TRa), THRA (gene 7067) (UniProt P10827). Kind of experiment: ATG_hTRa_XSP2: Attagene TRANS-FACTORIAL Multi-Species (XSP2) HepG2 Assay for human Thyroid hormone Receptor alpha (TRa) (AID 2283838). Put shortly:
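Reporter transcripts were read by RT-PCR with fluorescent primer extension, HpaI digestion and capillary electrophoresis. These came from HepG2 cells carrying multiplexed TRa-Gal4 TRANS constructs, harvested 24 hours after dosing. The medium also held 6-alpha-fluorotestosterone (3 nM) and norgestrel (1.5 nM), and increases were fitted against DMSO.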

Experiment [7] deals with frog Thyroid hormone Receptor alpha (TRa), thra-a (gene 397942) (UniProt P15204). As to the kind of experiment: ATG_frTRa_XSP2: Attagene TRANS-FACTORIAL Multi-Species (XSP2) HepG2 Assay for frog Thyroid hormone Receptor alpha (TRa) (AID 2283839). The gist of the method:
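Chimeric frog TRα-GAL4 activity in human liver cells measures reporter transcript induction 24 h post-dose. Detection uses RT-PCR, HpaI-digested labelled products and fluorescence capillary electrophoresis; DMSO serves as negative control.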

Experiment [8] addresses human Thyroid hormone Receptor beta (TRb), THRB (gene 7068) (UniProt P10828). As to the kind of experiment: ATG_hTRb_XSP2: Attagene TRANS-FACTORIAL Multi-Species (XSP2) HepG2 Assay for human Thyroid hormone Receptor beta (TRb) (AID 2283840).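 Note: actives raise reporter mRNA so potency reflects agonist-like gain of signal.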 The gist of the method: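 Gain-of-signal reporter transcription, referenced to DMSO, was measured in transiently transfected HepG2 after 24 h exposure; labeled RT-PCR products were resolved by capillary electrophoresis. Assay medium included 3 nM 6-alpha-fluorotestosterone and 1.5 nM norgestrel.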

Experiment [9] relates to Sodium/Iodide Symporter (NIS), SLC5A5 (gene 6528). Kind of experiment: CPHEA_Stoker_NIS_Inhibition_RAIU: CPHEA's Radioactive Iodide Uptake (RAIU) Assay for Sodium/Iodide Symporter (NIS) Inhibition, Stoker and Laws Labs (AID 2283841). The gist of the method: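 hNIS-HEK293T-EPA cells incubated 2 h at room temperature with compound (0.001–100 uM, 0.5% DMSO) and 329 pM final 125I in HBSS/10 mM HEPES, pH 7.4. Intracellular 125I counted; normalised to DMSO maximal uptake, triplicate, three biological replicates.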

Experiment [10] is described as follows: CPHEA_Stoker_NIS_Cytotoxicity: Cytotoxicity Assessment for CPHEA's Radioactive Iodide Uptake (RAIU) Assay for Sodium/Iodide Symporter (NIS) Inhibition, Stoker and Laws Labs (AID 2283897). Put shortly:
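hNIS-HEK293T-EPA cells, human NIS expressed in HEK293T, treated 2 h with chemicals (0.001–100 uM, 0.5% final DMSO). ATP content read by CellTiter-Glo luminescence; loss of signal analysed relative to DMSO.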

Experiment [11] is described as follows: CEETOX_H295R_11DCORT_noMTC: CeeTox H295R High-throughput Steroidogenesis Assay for 11-Deoxycortisol (11DCORT), maximum tolerated concentration (MTC) filtered results only (AID 2283911; active = hit-call score of the fitted dose curve at least 0.9, where 1 is the maximum; inactive = score below 0.9). To be noted: actives raise or lower the signal. Put shortly: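 Forskolin-primed (10 uM, 48 h) H295R adrenal cells are dosed for 48 h at 0.1% DMSO; medium 11-deoxycortisol is quantified by LC-MS/MS against a 7-point standard curve, with activity fitted in both directions versus DMSO.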

Experiment [12] can be described thus: CEETOX_H295R_OHPREG_noMTC: CeeTox H295R High-throughput Steroidogenesis Assay for OH-Pregnenolone (OHPREG), maximum tolerated concentration (MTC) filtered results only (AID 2283912; active = hit-call score of the fitted dose curve at least 0.9, where 1 is the maximum; inactive = score below 0.9). To be noted: actives raise or lower the signal. The gist of the method:
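H295R; 10 uM forskolin 48 h pre-stim; test cpd in DMSO (0.1% final) 48 h; media MTBE-extracted, HPLC-MS/MS for OH-pregnenolone; bidirectional fit vs DMSO; no MTC (MTT) filtering.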

The nature of experiment [13]: CEETOX_H295R_OHPROG_noMTC: CeeTox H295R High-throughput Steroidogenesis Assay for OH-Progesterone (OHPROG), maximum tolerated concentration (MTC) filtered results only (AID 2283914; active = hit-call score of the fitted dose curve at least 0.9, where 1 is the maximum; inactive = score below 0.9). Particulars: actives raise or lower the signal. Put shortly: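 Medium hormone measured by reverse-phase C18 HPLC with positive electrospray MS/MS after MTBE liquid-liquid extraction. Cells had 48 h forskolin (10 uM) prestimulation, then 48 h chemical dosing. Gain or loss of signal fitted relative to DMSO baseline.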

Experiment [14] in a line: CEETOX_H295R_CORTISOL_noMTC: CeeTox H295R High-throughput Steroidogenesis Assay for Cortisol, maximum tolerated concentration (MTC) filtered results only (AID 2283916; active = hit-call score of the fitted dose curve at least 0.9, where 1 is the maximum; inactive = score below 0.9). To be noted: actives raise or lower the signal. Put shortly:
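H295R human adrenal cells prestimulated 48 h with 10 uM forskolin, then exposed 48 h to chemical in 0.1% DMSO; cortisol in medium quantified by HPLC-MS/MS; bidirectional fit vs DMSO baseline, concentrations not MTT-filtered for MTC.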

Experiment [15] can be described thus: CEETOX_H295R_CORTIC_noMTC: CeeTox H295R High-throughput Steroidogenesis Assay for Corticosterone (CORTIC), maximum tolerated concentration (MTC) filtered results only (AID 2283917; active = hit-call score of the fitted dose curve at least 0.9, where 1 is the maximum; inactive = score below 0.9). To be noted: actives raise or lower the signal. The gist of the method: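 Corticosterone secreted into the medium was measured by reverse-phase C18 HPLC with tandem MS after MTBE extraction. Cells (H295R) had 48 h forskolin (10 uM) stimulation before 48 h chemical exposure; gain or loss of signal was fitted relative to DMSO.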

The nature of experiment [16]: CEETOX_H295R_DOC_noMTC: CeeTox H295R High-throughput Steroidogenesis Assay for DOC, maximum tolerated concentration (MTC) filtered results only (AID 2283918; active = hit-call score of the fitted dose curve at least 0.9, where 1 is the maximum; inactive = score below 0.9). Particulars: actives raise or lower the signal. The gist of the method:
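H295R cells prestimulated 48 h with 10 uM forskolin, then exposed 48 h to chemical in 0.1% DMSO. 11-Deoxycorticosterone in medium measured by MTBE extraction and HPLC-MS/MS; bidirectional fit vs DMSO, no MTC filter.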

A short description of experiment [17]: CEETOX_H295R_ESTRADIOL_noMTC: CeeTox H295R High-throughput Steroidogenesis Assay for Estradiol, maximum tolerated concentration (MTC) filtered results only (AID 2283919; active = hit-call score of the fitted dose curve at least 0.9, where 1 is the maximum; inactive = score below 0.9). To be noted: actives raise or lower the signal. Put shortly:
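Readout: dansyl-derivatized estradiol quantified by LC-MS/MS in medium from H295R cells dosed 48 h (0.1% DMSO) following 48 h forskolin (10 uM) prestimulation. Gain or loss of signal fitted against DMSO; no MTC filtering applied.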

Experiment [18] is described as follows: CEETOX_H295R_PROG_noMTC: CeeTox H295R High-throughput Steroidogenesis Assay for Progesterone (PROG), maximum tolerated concentration (MTC) filtered results only (AID 2283920; active = hit-call score of the fitted dose curve at least 0.9, where 1 is the maximum; inactive = score below 0.9). To be noted: actives raise or lower the signal. Put shortly:
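Readout: medium progesterone by MTBE extraction, reverse-phase C18 HPLC, ESI-positive MS/MS. Human H295R cells, 10 uM forskolin pretreatment 48 h, chemical 48 h in 0.1% DMSO. Gain or loss fitted against DMSO baseline.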

Experiment [19] is described as follows: CEETOX_H295R_ESTRONE_noMTC: CeeTox H295R High-throughput Steroidogenesis Assay for Estrone, maximum tolerated concentration (MTC) filtered results only (AID 2283921; active = hit-call score of the fitted dose curve at least 0.9, where 1 is the maximum; inactive = score below 0.9). Particulars: actives raise or lower the signal. The gist of the method: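 Estrone in spent medium, quantified by tandem MS following dansyl chloride derivatization, after 48 h chemical exposure (0.1% DMSO) of forskolin-prestimulated (10 uM, 48 h) H295R cells; concentrations not MTC-filtered, bidirectional fit against DMSO.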

zebrafish Thyroid Hormone Receptor beta (TRb), thrb (gene 30607), sequence (Q9PVE4 whole entry, looked up, the tested form may be a part): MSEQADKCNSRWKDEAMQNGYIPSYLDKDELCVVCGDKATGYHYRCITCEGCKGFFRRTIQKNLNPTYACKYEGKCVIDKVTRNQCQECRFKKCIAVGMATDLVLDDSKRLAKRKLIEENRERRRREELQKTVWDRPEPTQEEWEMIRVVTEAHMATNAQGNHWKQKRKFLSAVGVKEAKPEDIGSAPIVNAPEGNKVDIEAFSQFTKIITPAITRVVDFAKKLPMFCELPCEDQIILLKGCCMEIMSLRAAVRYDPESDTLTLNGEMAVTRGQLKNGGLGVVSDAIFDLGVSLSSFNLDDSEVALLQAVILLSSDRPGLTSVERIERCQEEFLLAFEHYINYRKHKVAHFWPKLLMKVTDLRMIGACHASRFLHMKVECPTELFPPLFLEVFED
human Thyroid hormone Receptor alpha (TRa), THRA (gene 7067), sequence (P10827 whole entry, looked up, the tested form may be a part): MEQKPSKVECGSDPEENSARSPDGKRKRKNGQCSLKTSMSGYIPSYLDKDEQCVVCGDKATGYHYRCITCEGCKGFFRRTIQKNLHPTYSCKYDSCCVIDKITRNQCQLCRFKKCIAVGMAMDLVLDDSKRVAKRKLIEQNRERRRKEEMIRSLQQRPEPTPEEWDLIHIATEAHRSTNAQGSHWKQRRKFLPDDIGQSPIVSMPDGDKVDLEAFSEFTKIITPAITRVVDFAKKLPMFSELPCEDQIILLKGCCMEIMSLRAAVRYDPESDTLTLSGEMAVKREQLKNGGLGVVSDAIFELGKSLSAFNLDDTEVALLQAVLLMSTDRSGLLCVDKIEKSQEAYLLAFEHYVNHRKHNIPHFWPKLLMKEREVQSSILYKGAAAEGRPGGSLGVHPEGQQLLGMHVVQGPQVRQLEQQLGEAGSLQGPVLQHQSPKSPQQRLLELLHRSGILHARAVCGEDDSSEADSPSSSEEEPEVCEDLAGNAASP
human Thyroid hormone Receptor beta (TRb), THRB (gene 7068), sequence (P10828 whole entry, looked up): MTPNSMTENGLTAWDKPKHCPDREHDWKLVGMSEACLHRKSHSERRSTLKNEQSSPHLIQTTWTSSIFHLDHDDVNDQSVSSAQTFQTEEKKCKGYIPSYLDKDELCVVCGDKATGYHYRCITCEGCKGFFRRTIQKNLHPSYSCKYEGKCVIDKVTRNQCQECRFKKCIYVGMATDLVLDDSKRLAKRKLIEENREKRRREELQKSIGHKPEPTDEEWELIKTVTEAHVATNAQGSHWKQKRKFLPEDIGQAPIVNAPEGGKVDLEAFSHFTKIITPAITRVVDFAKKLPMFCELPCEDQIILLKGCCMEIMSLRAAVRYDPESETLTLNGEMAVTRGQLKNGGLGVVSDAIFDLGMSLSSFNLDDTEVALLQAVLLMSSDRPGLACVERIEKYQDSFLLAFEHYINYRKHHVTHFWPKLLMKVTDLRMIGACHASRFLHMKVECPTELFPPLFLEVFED
frog Thyroid hormone Receptor alpha (TRa), thra-a (gene 397942), sequence (P15204 whole entry, looked up, the tested form may be a part): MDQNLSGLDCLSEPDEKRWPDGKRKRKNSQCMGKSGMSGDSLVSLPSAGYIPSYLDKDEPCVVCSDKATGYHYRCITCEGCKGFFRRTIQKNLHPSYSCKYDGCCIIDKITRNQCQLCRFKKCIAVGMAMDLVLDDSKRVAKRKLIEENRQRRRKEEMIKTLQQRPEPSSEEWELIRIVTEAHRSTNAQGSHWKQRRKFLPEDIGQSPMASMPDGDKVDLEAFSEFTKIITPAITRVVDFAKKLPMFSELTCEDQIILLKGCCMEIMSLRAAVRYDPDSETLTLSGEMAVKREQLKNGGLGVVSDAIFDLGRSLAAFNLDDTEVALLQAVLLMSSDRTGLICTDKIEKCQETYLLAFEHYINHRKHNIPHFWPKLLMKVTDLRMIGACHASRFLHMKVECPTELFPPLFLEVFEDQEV

In the case of `COC(=O)N(OC)c1ccccc1COc1ccn(-c2ccc(Cl)cc2)n1`, the result in experiment [1], in experiment [2], in experiment [3], in [4], in experiment [5] and in [7] was inactive. Further, the compound was classed as inactive in experiment [8], in experiment [9] and in [10]. For the same compound, the AC50 in experiment [6] is 2.63 µM (active).

For `COP(=S)(OC)Oc1nc(Cl)c(Cl)cc1Cl`, the result in experiment [1], in experiment [3], in experiment [4], in [5], in experiment [6] and in [7] was inactive. Moreover, the outcome in experiment [8], in experiment [9] and in [10] was inactive.

For the compound `CCON=C(CC)C1=C(O)CC(c2c(C)cc(C)cc2C)CC1=O` (stereo unspecified), the outcome in [9] and in experiment [10] was inactive.

`CCCCC(CC)COC(=O)c1ccccc1C(=O)OCC(CC)CCCC` (stereo unspecified): the compound was called inactive in experiment [1], in experiment [3], in experiment [4], in experiment [5], in [6] and in [8]. The call in [11], in experiment [12], in [13], in [14], in experiment [15] and in experiment [16] was inactive. Besides, the result in [17], in [18] and in experiment [19] was inactive.

As to `CCCC1COC(Cn2cncn2)(c2ccc(Cl)cc2Cl)O1` (stereo unspecified), the call in [2], in experiment [3], in experiment [4], in experiment [6], in experiment [8] and in [9] was inactive. Further, the outcome in experiment [10] was inactive.

On to `COc1ccc(C(c2ccc(OC)cc2)C(Cl)(Cl)Cl)cc1`, for which the compound was called inactive in [1], in experiment [2], in experiment [3], in experiment [4], in [5] and in [6]. Besides, the outcome in experiment [9] and in [10] was inactive.
